{"source": "PubChem BioAssay (NCI)", "note": "Compounds without any hit were thinned out: in the full panel of roughly 83,000, 20% have a hit.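 Method: cells in 96-well plates; compound added at one concentration; 48 h incubation; percent growth measured; values under 10 scored active.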 A number with no mark means an inactive call. Active and inactive are the calls of the source."}
{"system": "T-47D breast", "test": "NCI-60 one-dose screen, 48 h (100 = growth as untreated, 0 = no growth, -100 = all killed)", "conditions": "10 µM unless noted"}
{"smiles": "CCC(=O)Nc1cc2c(cc1Cl)-c1ccccc1C2", "growth": "85.2%"}
{"smiles": "FC(F)(F)c1ccc(-c2cnc(-c3nn[nH]n3)nc2NC2CCCCCC2)cc1", "growth": "46.9% [50 µM]"}
{"smiles": "CCn1cnc(C[C@H](NC(=O)[C@H](CCCCNC(=O)Nc2cc(C(F)(F)F)cc(C(F)(F)F)c2)NC(=O)Nc2cc(C(F)(F)F)cc(C(F)(F)F)c2)C(=O)OC)c1", "growth": "-62.8% [100 µM] (active)"}
{"smiles": "O=c1ncc(-c2ccc(C(F)(F)F)cc2)c(NC2CCCCCC2)[nH]1", "growth": "32.5%"}
{"smiles": "Nc1nc(Nc2ccccc2SSc2ccccc2Nc2nc(N)nc(-c3cccc(Cl)c3)n2)nc(-c2cccc(Cl)c2)n1", "growth": "68.9%"}
{"smiles": "Cc1ccc2nc3c(n2c1)C(=O)C(=O)c1ccccc1-3", "growth": "-44.1% (active)"}
{"smiles": "O=C1NC(=S)S/C1=C\\c1cc(Br)ccc1O", "growth": "82.9%"}
{"smiles": "O=C1OC2(c3ccccc31)c1ccccc1-c1ccccc12", "growth": "90.1%"}
{"smiles": "Cc1sc2nc(NCCc3cccs3)[nH]c(=O)c2c1C", "growth": "74.6%"}
{"smiles": "COc1cc(/C=N/OC(=O)Nc2ccccc2)cc(OC)c1OC", "growth": "100%"}
{"smiles": "CSc1nc2nc3c(nc2c(=O)n1C)C(=O)c1ccccc1C3=O", "growth": "-45.3% (active)"}
{"smiles": "O=C(CNc1ccc2c(c1)C(=O)c1ccccc1C2=O)Nc1ccc2c(c1)C(=O)c1ccccc1C2=O", "growth": "-65.5% (active)"}
{"smiles": "Nc1ccc2c(c1Br)Cc1ccccc1-2", "growth": "87.8%"}
{"smiles": "c1ccc2c(-c3nc4ccccc4[nH]3)cccc2c1", "growth": "36%"}
{"smiles": "O=C(O)c1ccc2cccnc2c1O", "growth": "10.3%"}
{"smiles": "Cc1ccc(-c2c3c(N)nc(-c4ccncc4)nc3nc3c2c(C)nn3-c2ccccc2)cc1", "growth": "35.6%"}
{"smiles": "N#Cc1c(-c2ccccc2)cc(-c2ccccc2)n(CCCCCCC(=O)O)c1=O", "growth": "91.1%"}
{"smiles": "CCCCCN(CCCCC)CCCNc1c2c(nc3ccc(Cl)cc13)CCCC2", "growth": "38.1%"}
{"smiles": "Cc1cc(C)nc(NS(=O)(=O)c2ccc(Nc3nc4nc(SCc5ccccc5)nc(-c5ccc(O)cc5)c4c(=O)[nH]3)cc2)n1", "growth": "79.1%"}
{"smiles": "O=C1/C(=C/c2ccccc2Cl)CCc2ccccc21", "growth": "105%"}
{"smiles": "C/C(=C\\CCc1ccoc1)CC/C=C(\\C)CCCC1COC(=O)C1", "note": "(stereo not given)", "growth": "87.7%"}
{"smiles": "CC1Cc2ccccc2N1C(=O)c1ccc(C(=O)c2ccccc2)cc1", "note": "(stereo not given)", "growth": "91.4%"}
{"smiles": "COC(=O)[C@H](Cc1cn(C)cn1)NC(=O)[C@H](C)NC(=O)Nc1cc(C(F)(F)F)cc(C(F)(F)F)c1", "growth": "-58.7% [100 µM] (active)"}
{"smiles": "N#Cc1ccccc1C#Cc1ccccc1C#Cc1ccc(OCCCCCCOc2ccc(C#Cc3ccccc3C#Cc3ccccc3C#N)cc2)cc1", "growth": "93.4%"}
{"smiles": "CC[N+](CCCCCCCCCC[N+](CC)(c1ccccn1)c1ccccn1)(c1ccccn1)c1ccccn1", "growth": "13.8%"}
{"smiles": "COc1ccc2c(c1)C(=Nc1cc(OC)c(OC)c(OC)c1)C(=O)N2", "growth": "98.7%"}
{"smiles": "O=C(/C=C/c1c(-c2ccccc2)[nH]c2ccccc12)S(=O)(=O)c1ccccc1", "growth": "29.4%"}
{"smiles": "O=c1ccn(C2CC=C(CO)O2)c(=O)[nH]1", "note": "(stereo not given)", "growth": "96.5%"}
{"smiles": "C=CCN(/C=C/CN(CC=C)CC=C)CC=C", "growth": "101%"}
{"smiles": "Cc1ccc2nc(-c3ccc(N(C)C)c(Br)c3)cn2c1", "growth": "109%"}
{"smiles": "CN(C)CCC(=O)Nc1ccc(-n2cc(-c3cccc(NC(=S)Nc4cccc(-c5cn(-c6ccc(NC(=O)CCN(C)C)cc6)nn5)c4)c3)nn2)cc1", "growth": "69.1%"}
{"smiles": "C[C@]12CC[C@H](O)CC1=CC[C@@H]1[C@@H]2CC[C@]2(C)C(c3cccnc3)=CC[C@@H]12", "growth": "55.6%"}
{"smiles": "CCCCCCC(CC#N)(CCC)CCCC", "note": "(stereo not given)", "growth": "112%"}
{"smiles": "CCOC(=O)c1sc(NC(=O)COc2cccc(/C=C3\\CCc4cc(OC)ccc4C3=O)c2)nc1C", "growth": "84.8%"}
{"smiles": "Cc1ccc(S(=O)(=O)N2CCN(C(=O)CSc3nc4ccc(C)cc4[nH]3)CC2)cc1", "growth": "99.8%"}
{"smiles": "CCOC(=O)c1cnc2c(C)cc(C)cc2c1NCCCN(C)C", "growth": "54.5%"}
{"smiles": "Cc1ccc(C(NC(=O)c2ccccc2)c2ccc3cccnc3c2O)cc1", "note": "(stereo not given)", "growth": "25.1%"}
{"smiles": "COc1ccc(C(=O)COc2ccc(/C=C3\\Oc4ccc5ccccc5c4C3=O)cc2)cc1", "growth": "55.8%"}
{"smiles": "CCOC(=O)CCC(=O)O[C@H]1[C@H](O[C@@H]2[C@@H](C)[C@H](O[C@H]3C[C@@](C)(OC)[C@@H](O)[C@H](C)O3)[C@@H](C)C(=O)O[C@H](CC)[C@@](C)(O)[C@H](O)[C@@H](C)C(=O)[C@H](C)C[C@@]2(C)O)O[C@H](C)C[C@@H]1N(C)C", "growth": "97.1%"}
{"smiles": "COc1ccc(-c2ccc(O)c(C(=O)/C=C/c3cc(OC)c(OC)c(OC)c3)c2)cc1", "growth": "67%"}
